ABCB6 inh MLPCN = human ABCB6 transporter inhibition | K562-ABCB6 porphyrin accumulation, flow cytometry, 1 h; hits give low values | Q9NP58 | actives 0.19% (n = 360,000) | fluorescence ratio to DMSO, % at 10 µM;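 active means fluorescence ratio to DMSO below 75%, the collection mean minus 3 SD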;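 further: signal is porphyrin accumulated inside mitochondria; 100% equals median channel fluorescence of DMSO control wells; lower ratio means ABCB6 inhibition with less porphyrin fluorescence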
Target sequence (Q9NP58 whole entry, looked up): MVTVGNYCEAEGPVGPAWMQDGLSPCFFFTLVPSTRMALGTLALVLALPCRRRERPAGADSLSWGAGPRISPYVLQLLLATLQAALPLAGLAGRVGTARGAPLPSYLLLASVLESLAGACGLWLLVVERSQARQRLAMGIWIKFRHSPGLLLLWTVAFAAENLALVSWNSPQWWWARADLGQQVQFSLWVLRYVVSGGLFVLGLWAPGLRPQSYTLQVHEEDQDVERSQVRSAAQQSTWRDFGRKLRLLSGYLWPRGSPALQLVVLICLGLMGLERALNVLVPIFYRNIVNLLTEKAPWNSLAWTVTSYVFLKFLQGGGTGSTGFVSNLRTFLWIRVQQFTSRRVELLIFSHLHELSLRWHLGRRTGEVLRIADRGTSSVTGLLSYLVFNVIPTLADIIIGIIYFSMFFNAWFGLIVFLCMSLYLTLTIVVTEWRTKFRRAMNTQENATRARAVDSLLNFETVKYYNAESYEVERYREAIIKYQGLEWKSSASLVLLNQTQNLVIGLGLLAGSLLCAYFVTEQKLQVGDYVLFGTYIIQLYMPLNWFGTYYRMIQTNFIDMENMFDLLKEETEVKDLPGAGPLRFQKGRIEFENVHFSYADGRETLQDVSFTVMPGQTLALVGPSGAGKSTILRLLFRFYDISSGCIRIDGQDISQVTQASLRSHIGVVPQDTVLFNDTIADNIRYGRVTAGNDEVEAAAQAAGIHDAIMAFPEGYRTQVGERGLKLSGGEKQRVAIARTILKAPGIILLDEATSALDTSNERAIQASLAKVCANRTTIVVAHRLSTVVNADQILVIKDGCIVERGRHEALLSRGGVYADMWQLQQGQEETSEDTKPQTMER
VLA-4 inh = inhibition in a human VLA-4 binding assay; actives 0.2% (n = 330,000); VLA-4 expressing cells, ligand binding flow cytometry; P13612; inhibition, % (about 7 µM as worked out from the volumes in the protocol); AID 2557; in the data active means inhibition above about 50%
Yeast superoxide = lowers age-related superoxide in aged yeast cells. actives 0.18% (n = 330,000). superoxide response (% of plate mean), % at 10 µM. S. cerevisiae aged cells, superoxide DHE fluorescence; hits give low values;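 active means superoxide response under a set limit, about three screen SD below normal, cut at about 65% in these data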;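 further: yeast aged for seven days with compound at 30 °C before DHE staining; 100% = average MFI of all compound-treated wells on the plate with controls excluded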
Platelet DG rel = platelet dense granule release activity; inhibition, %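 (compounds screened at 7.5 µM in platelet-rich plasma)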; actives 0.22% (n = 300,000); human platelet-rich plasma, SFLLRN dense granule ATP release, luminescence;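 active means mean replicate score, as percent of positive control, at or above 50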
SKN-1 inh = inhibitors of C. elegans SKN-1; C. elegans VP596 Pgst-4::GFP/RFP ratio, acrylamide-induced, 24 h; inhibition, % at 21.8 µM; actives 0.49% (n = 360,000); AID 624304;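 active means interference check ratio from 0.5 to 1.5 plus GFP to RFP signal ratio inhibition reaching or exceeding a fixed threshold, cut at about 30% in these data, passing the limit was not always enough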
Starred values were filed as active, the others as inactive; · = no result shown. This is a sample that favours compounds with a hit; in the whole collection about 1.2% have one here.

SMILES	ABCB6 inh MLPCN	VLA-4 inh	Yeast superoxide	Platelet DG rel	SKN-1 inh
CC1=Nc2ccccc2/C1=C/c1c(O)[nH]c(=O)[nH]c1=O	112	4	80	-4	36*
CC(C)c1cccc(C(C)C)c1OCCn1ccnc1	97	10	111	-2	34*
CCCCn1c(O)c(/C=N/NC(=O)c2ccncc2)c(=O)[nH]c1=S	99	-1	104	4	16
CCNC(=O)[C@H]1O[C@@H](n2cnc3c(N)ncnc32)[C@H](O)[C@@H]1O	109	2	112	84*	17
O=C1NC(=S)N(c2ccc(Cl)cc2)C(=O)/C1=C/N1CCN(C(=O)c2ccco2)CC1	100	17	102	2	44*
Nc1ncnc2c1ncn2[C@@H]1O[C@H](C(=O)NCCc2ccc(F)cc2)[C@@H](O)[C@H]1O	99	·	·	·	12
CC(=O)c1ccc2c(c1)C1C(Cl)C(Sc3ccccc3[N+](=O)[O-])CC1C(c1ccccc1)N2 (configuration not stated)	112	1	95	1	-4
O=C(Nc1ccc(OC(=O)N2CCCCC2)cc1)N1CCOCC1	101	0	98	8	-14
O=[N+]([O-])c1ccc(N(CCO)CCO)c2c1no[n+]2[O-]	141	·	·	·	47*
Cn1c(O)c(/C=N/NC(=O)c2ccncc2)c(=O)[nH]c1=S	98	3	103	4	42*
CN1C(=O)/C(=C\c2ccc(N3CCCCC3)o2)C(=O)NC1=S	97	22	110	9	33*
CC1(C)OC(c2ccccc2)=C/C(=C/C=C2C(=O)NC(=O)NC2=O)O1	117	1	96	14	46*
CCn1c(O)c(C=Nc2ccc(S(N)(=O)=O)cc2)c(=O)[nH]c1=S	97	25	100	1	38*
O=[N+]([O-])c1ccc(Nc2ccccc2)cc1	97	6	111	0	51*
O=C1NCN(c2ccccc2)C12CCN(C(c1cccc3ccccc13)c1nnnn1C1CCCC1)CC2 (configuration not stated)	95	·	·	·	-1
Cc1ccc2c(c1)=NC(=O)/C(=C/c1c(O)[nH]c(=O)[nH]c1=O)C=2	93	9	91	6	-16
COc1ccc(-n2nnnc2C(CCSC)N2CCC3(CC2)C(=O)NCN3c2ccccc2)cc1 (configuration not stated)	88	·	·	·	-8
c1ccc(Cn2ccnc2)cc1	95	9	108	0	-9
COc1ccc(N2CCN(CCCN)CC2)cc1	85	-6	80	63*	19
CC1=CC2OC3CC4OC(=O)C=CC=CC(C(C)O)OCC(O)C5(C)OC5C(=O)OCC2(CC1O)C4(C)C31CO1 (configuration not stated)	96	·	·	·	40*
CC(N)Cc1ccccc1Sc1ccc(O)cc1 (configuration not stated)	·	2	98	76*	·
CCOC(=O)c1c(N)n(CCCOC(=O)c2ccco2)c2nc3ccccc3nc12	96	14	154	-11	35*
Cc1nc(N2CCN(Cc3ccc4c(c3)OCO4)CC2)[nH]c(=O)c1C	95	·	·	-3	17
CCOC(=O)[C@]12Cc3cc(Cl)ccc3[C@H]1N(C1CCCCC1)C(=O)c1cc(OC)ccc12	101	·	·	·	11
Cn1c(O)c(C=Nc2ccc(F)cc2)c(=O)[nH]c1=O	96	12	106	-1	16
SMILES	ABCB6 inh MLPCN	VLA-4 inh	Yeast superoxide	Platelet DG rel	SKN-1 inh
Cc1c(CCN)ccc2c1[nH]c1ccccc12	91	17	65*	-6	-17
COc1ccc2c(c1)C13CCN4CC5=CCOC6CC(=O)N2C1C6C5CC43 (configuration not stated)	104	·	·	·	-5
CCOC(=O)c1ccc(NC(=O)c2c(O)[nH]c(=O)[nH]c2=O)cc1	103	9	96	14	3
CN(C)c1ccc(C=C2C(=O)NC(=O)NC2=O)cc1	101	·	·	·	13
O=C(Nc1ccc(OC(=O)N2CCCC2)cc1)N1CCOCC1	107	3	122	10	38*
CN1C(=O)C(=Cc2cn(CC(=O)N3CCCCC3)c3ccccc23)C(=O)N(C)C1=O	95	6	106	-9	41*
CCOc1ccc(NC(=O)c2c(O)[nH]c(=O)[nH]c2=O)cc1	98	·	·	56*	14
CC(O)C1C=CC=CC(=O)OC2CC3OC4C5OC5(C)C(O)CC4(COC(=O)C(O)C(C)CCO1)C2(C)C31CO1 (configuration not stated)	95	·	·	·	16
CC(C)(C)n1c(O)c(C=Nc2ccc3c(c2)CCC3)c(=O)[nH]c1=O	107	15	103	5	27*
CC(=O)c1ccc2c(c1)C1C(Cl)C(Sc3ccccc3[N+](=O)[O-])CC1C(c1ccccc1[N+](=O)[O-])N2 (configuration not stated)	103	7	112	1	42*
CC(C)(C)C(=O)N1Cc2cc(-c3ccccc3)ccc2-n2nncc2C1	102	·	·	·	13
CN(C)c1ccc(/C=C/[N+](=O)[O-])cc1	101	27	103	2	40*
CN1CCN(c2ccc([N+](=O)[O-])c3no[n+]([O-])c23)CC1	115	-35	141	6	-14
CN1C(=O)C(=Cc2ccc(Sc3ccccc3)o2)C(=O)N(C)C1=S	11*	23	101	0	28
CC1(CCCc2ccc(N(CCCl)CCCl)cc2)NC(=O)NC1=O (configuration not stated)	96	·	·	·	8
CN1CC=C2C(C#N)=C(N)C(C#N)(C#N)C(c3ccncc3)C2C1 (configuration not stated)	165	3	99	-9	40*
Cc1c(C=C2C(=O)NC(=O)NC2=O)c(=O)n(-c2ccccc2)n1C	97	-8	92	5	-3
CCCN1CCc2cccc3c2[C@H]1Cc1ccc(O)c(O)c1-3	102	10	33*	1	11
COc1ccc2c(c1)NP(=S)(c1ccccc1)N2C (configuration not stated)	95	·	·	·	54*
CN1CCCC1CCOC(C)(c1ccccc1)c1ccc(Cl)cc1 (configuration not stated)	97	·	·	·	8
O=C1NC(=S)N(c2ccc(F)cc2)C(=O)/C1=C/c1ccco1	·	0	91	4	·
Cc1nc2ccccc2c(=O)n1-c1c(Cl)cccc1Cl	93	·	·	·	6
CCN(CC)c1nc2c(C)cccn2c(=O)c1C=C1C(=O)NC(=O)NC1=O	38*	20	105	-3	4
CCOC(=O)[C@]12Cc3cc(C)ccc3[C@H]1N(Cc1ccccc1)C(=O)c1cc(OC)ccc12	98	·	·	·	8
Cc1ccc([C@@H]2C[C@H]3[C@@H](CN2S(=O)(=O)c2ccc(Cl)cc2)C(=O)C[C@@H](c2ccccc2F)N3S(=O)(=O)c2ccc(C)cc2)cc1	97	·	·	·	-1
C/C(=C\c1ccc(N(C)C)cc1)[N+](=O)[O-]	106	26	80	-5	42*

High-throughput results deposited in PubChem by several laboratories.
